{
  "source": "PubChem BioAssay (EPA / NIEHS)",
  "note": "Results filed as inconclusive are left out. Active and inactive are the calls of the source. How the source made its calls: active means hit-call score of the fitted dose curve at least 0.9, where 1 is the maximum; inconclusive means response in the unintended direction; inactive means score below 0.9.",
  "data": [
    {"target": "Hepatocyte nuclear factor 4-alpha (Homo sapiens) (UniProt P41235)", "sequence (P41235 whole entry, looked up)": "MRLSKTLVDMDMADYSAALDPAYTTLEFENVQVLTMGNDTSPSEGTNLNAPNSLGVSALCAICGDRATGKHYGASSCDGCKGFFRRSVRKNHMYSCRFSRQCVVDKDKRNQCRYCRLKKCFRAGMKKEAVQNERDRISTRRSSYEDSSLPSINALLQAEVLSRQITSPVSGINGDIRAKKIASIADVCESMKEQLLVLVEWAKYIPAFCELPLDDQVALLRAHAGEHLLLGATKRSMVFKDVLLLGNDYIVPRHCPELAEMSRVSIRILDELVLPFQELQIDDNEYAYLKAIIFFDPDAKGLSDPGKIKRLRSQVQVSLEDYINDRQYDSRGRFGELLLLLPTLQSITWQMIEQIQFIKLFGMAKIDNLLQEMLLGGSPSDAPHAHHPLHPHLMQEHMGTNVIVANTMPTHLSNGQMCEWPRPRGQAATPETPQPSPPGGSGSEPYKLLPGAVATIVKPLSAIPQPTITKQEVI", "assay": "ATG_HNF4a_TRANS: Attagene TRANS-FACTORIAL HepG2 Assay for human Hepatocyte Nuclear Factor 4 alpha (HNF4a) (AID 2282982)", "conditions": "HepG2 HNF4a transactivation reporter, mRNA readout", "protocol": "ATG_TRANS is a cell-based, multiplexed-readout assay that uses HepG2, a human liver cell line, with measurements taken at 24 hours after chemical dosing in a 24-well plate.ATG_HNF4a_TRANS is one of 30 assay component(s) measured or calculated from the ATG_TRANS assay. It is designed to make measurements of mRNA induction, a form of inducible reporter, as detected with fluorescence intensity signals by Reverse transcription polymerase chain reaction (RT-PCR) and Capillary electrophoresis technology.Data from the assay component ATG_HNF4a_TRANS was analyzed into 1 assay endpoint. This assay endpoint, ATG_HNF4a_TRANS, was analyzed in the positive analysis fitting direction relative to DMSO as the negative control and baseline of activity. Using a type of inducible reporter, measures of mRNA for gain-of-signal activity can be used to understand the reporter gene at the transcription factor-level as they relate to the gene HNF4A. Furthermore, this assay endpoint can be referred to as a primary readout, because this assay has produced multiple assay endpoints where this one serves a reporter gene function. To generalize the intended target to other relatable targets, this assay endpoint is annotated to the nuclear receptor intended target family, where the subfamily is orphan.\nHuman liver HepG2 cells are transiently transfected with multiple reporter transcription units (MRTUs) in 6-well plates using FuGene 6 reagent (Roche; 3 ml FuGene/1 mg DNA). The MRTU constructs are regulated by a cis-regulating element (promoter). […] A major difference between the CIS and TRANS system is that in CIS activities of endogenous TFs are measured, whereas the TRANS assay evaluates changes in activities of exogenous, chimeric NR-Gal4 proteins. […] At the end of 24 hour incubation, total RNA was isolated using TriZol reagent (Invitrogen). The isolated RNA is then reverse-transcribed using oligo(dT) primer and Mo-MLV reverse transcriptase (Invitrogen) with DNAse I (Ambion) treatment for 30 min. The one-tenth of the produced cDNA was amplified by PCR using Taq DNA polymerase (Invitrogen) and two reporter sequence-specific primers. The PCR products were fluorescently labeled by primer extension with 6-arboxyfluorescein (6-FAM) 5'-labeled reporter sequence-specific primer (2 min at 95 C, 20 s at 68 C and 10 min at 72 C) and these products were digested with 5U of HpaI (New England Biolabs) for 2h at 37 C. The fragments were purified using Qiaquick PCR columns (Qiagen), analyzed on an ABI 3130xL genetic analyzer (Applied Biosystems) with peak positions identified by using a set of X-rhodamine (ROX)-labeled MapMarker1000 molecular weight standards (BioVentures). The raw capillary electrophoresis data was processed using Attagraph software (Attagene).", "values": [
      {"smiles": "Nc1ccc(N)c(Cl)c1", "outcome": "inactive"},
      {"smiles": "CC1=CC[C@H](C(C)C)C=C1", "outcome": "inactive"},
      {"smiles": "CCCC(C)CCC(C)=O", "note": "(stereo not given)", "outcome": "inactive"},
      {"smiles": "CCCCCC/C=C\\CCCCCCCC(=O)O", "outcome": "inactive"},
      {"smiles": "CC(C)CCCC(C)CC=O", "note": "(stereo not given)", "outcome": "inactive"},
      {"smiles": "CC(C)c1ccc2cc(C(C)C)ccc2c1", "outcome": "inactive"},
      {"smiles": "O=Cc1ccc(CO)o1", "outcome": "inactive"},
      {"smiles": "CCCCCCCCCCCCCCCC[n+]1ccccc1", "AC50": "19.8 µM (active)"},
      {"smiles": "CCCCCCCCCCCCCCCCCC#N", "outcome": "inactive"},
      {"smiles": "C[C@]12CCC(=O)C=C1CC[C@@H]1[C@@H]2C(=O)C[C@@]2(C)[C@H]1CC[C@]2(O)C(=O)CO", "outcome": "inactive"},
      {"smiles": "O=C(Nc1cccc(C(F)(F)F)c1)c1cc(Br)cc(Br)c1O", "outcome": "inactive"},
      {"smiles": "CC(C)CC(O)Cc1ccccc1", "note": "(stereo not given)", "outcome": "inactive"},
      {"smiles": "O=C(Nc1ccccc1SSc1ccccc1NC(=O)c1ccccc1)c1ccccc1", "outcome": "inactive"},
      {"smiles": "C(=CC=Nc1ccccc1)C=CNc1ccccc1", "outcome": "inactive"},
      {"smiles": "CC(=O)C=CC1C(C)=CCC(C)C1(C)C", "note": "(stereo not given)", "outcome": "inactive"},
      {"smiles": "O=C(O)c1cc(Cl)cc([N+](=O)[O-])c1Cl", "outcome": "inactive"},
      {"smiles": "O=C(Nc1ccccc1)c1ccccc1O", "outcome": "inactive"},
      {"smiles": "CC=CC(=O)N(CC)c1ccccc1C", "outcome": "inactive"},
      {"smiles": "CCCCCCC1(C)CCC(=O)O1", "note": "(stereo not given)", "outcome": "inactive"},
      {"smiles": "C#CC1(O)CC[C@H]2[C@@H]3CCC4=CCCC[C@@H]4[C@H]3CC[C@@]21C", "note": "(stereo not given in full)", "outcome": "inactive"},
      {"smiles": "CC(C)(C)c1ccc(-c2ccc(C(C)(C)C)cc2)cc1", "outcome": "inactive"},
      {"smiles": "Cc1cccc(N)n1", "outcome": "inactive"},
      {"smiles": "CC(C)(c1cc(Br)c(OCCO)c(Br)c1)c1cc(Br)c(OCCO)c(Br)c1", "outcome": "inactive"},
      {"smiles": "O=S(=O)(O)c1cc(S(=O)(=O)O)c2ccc3c(S(=O)(=O)O)cc(S(=O)(=O)O)c4ccc1c2c43", "outcome": "inactive"},
      {"smiles": "Cc1ccc2oc(=O)ccc2c1", "outcome": "inactive"},
      {"smiles": "CCOC(=O)NNc1nncc2ccccc12", "outcome": "inactive"},
      {"smiles": "N#CCc1ccc(Cl)cc1Cl", "outcome": "inactive"},
      {"smiles": "O=P(O)(O)Oc1ccccc1", "outcome": "inactive"},
      {"smiles": "CC(CC=O)CCCC(C)(C)O", "note": "(stereo not given)", "outcome": "inactive"},
      {"smiles": "CCCCC(CC)COC(=O)c1ccccc1O", "note": "(stereo not given)", "outcome": "inactive"},
      {"smiles": "O=C1C(N(CO)C(=O)NCO)N(CO)C(=O)N1CO", "note": "(stereo not given)", "outcome": "inactive"},
      {"smiles": "COC(=O)c1ccc2cc(C(=O)OC)ccc2c1", "outcome": "inactive"},
      {"smiles": "C=C(C)C(=O)OCC(C)C", "outcome": "inactive"},
      {"smiles": "Cc1ccc(OC(=O)CC(C)C)cc1", "outcome": "inactive"},
      {"smiles": "COCc1c(C(C)C)nc(C(C)C)c(/C=C/[C@@H](O)C[C@@H](O)CC(=O)O)c1-c1ccc(F)cc1", "outcome": "inactive"},
      {"smiles": "CCO[Si](CCCN=C=O)(OCC)OCC", "outcome": "inactive"},
      {"smiles": "CC1=Nc2ccc3ccccc3c2C1(C)C", "outcome": "inactive"},
      {"smiles": "O=C1c2ccccc2C(=O)C1c1nc2ccccc2c(Br)c1O", "outcome": "inactive"},
      {"smiles": "COc1c2ccoc2cc2oc(=O)ccc12", "outcome": "inactive"},
      {"smiles": "O=C(C=Cc1ccccc1)OCc1ccccc1", "outcome": "inactive"}
    ]}
  ]
}
